# Laboratory results reported in the OligoGym collection.
# Target: VN1R2
# Assay: pooled miR-30 sensor sort-seq; sequence = guide strand
# Details: shRNA
# Note: reference of the scale not given here.
row,Sequence,sensor-assay potency score (higher = more potent)
1,TAAACGTAGGTGATGAAGGAAA,-0.975
2,TTAGATAGGATAACCAAGGAGT,-0.311
3,TAGTGCAGCAGTGTTCACTAGC,-0.0087
4,TACAAGACCAAAACGATGGAGC,-0.2

# Target: VNN1
# Assay: as above
# Details: shRNA
row,Sequence,sensor-assay potency score (higher = more potent)
1,TTATTATTCTTGCTTGTGCTGT,-0.405
2,TTAAATGACAGCAGAGATCTTT,0.464
3,TTCTCAGACATTTTGTAGCTTA,0.132
4,TTACTGTTAAGACAGGTCCGGA,-1.14
5,TATGGGTAGAGAGAGTCCCTGT,-0.516
6,TTGACACCTGAAATTCTCCAGG,-0.925
7,TTTCACTCAGCAACACCTCAGG,-0.729
8,TATCATAATGAAATGCTCTTGA,0.667
9,TTAGCATTATTATTCTTGCTTG,-0.677
10,TTTGCCACAACATAGATAGAGT,-0.809
11,TTTCAAACCTGGTAGAAGCTGT,0.475
12,TAGAGGATAATATTAACCCGGA,-0.217

# Target: VNN2
# Assay: as above
# Details: shRNA
row,Sequence,sensor-assay potency score (higher = more potent)
1,TTAAATGACAGCAAAGCTCCTT,0.199
2,TATTGTATTGAAAGTAGCCATT,-1.45
3,TATACTACTGAAATAGCCCTTC,0.854
4,TAAGTTATTGCTGAATTGCTGG,0.0796
5,TTCTTTTTGTAACATTCTGTAG,-1.08
6,TCTTCTTTTTGTAACATTCTGT,-0.103
7,TTAGCAGGTAAGTTATTGCTGA,-0.154
8,TTTCGGTAAGTAGCACTTCAGG,-1.26
9,TAATAATATGAATATTAGCAGG,-1.34
10,TTGCACTTCAGCATTGTGCAGA,-0.233
11,TAAATGACAGCAAAGCTCCTTT,0.246
12,TTTCAAATCTTGTAGAAGCAGT,-0.249

# Target: VWA2
# Assay: as above
# Details: shRNA
row,Sequence,sensor-assay potency score (higher = more potent)
1,TAGCCGTCCAGTCCTTCTGGAA,-1.51
2,TAGACCATCACATGCTTTGGGC,-0.664
3,AAAACCATCCTCTTGATTCTTG,-0.0709
4,TTTGCTTACATGGACTTCCTGG,0.502
5,TTGAAAATGAATCCAAGGGGAA,-0.607
6,TTTGTCATAGATGTGCAGCAGG,-0.376
7,TTTGAAAACCATCCTCTTGATT,-0.884
8,TCTCACAAAGCTCTGCATCTGA,0.327
9,TTTGGTTGAACAGATCCTGAGG,-0.36
10,TTGCTTACATGGACTTCCTGGA,-0.0634
11,TAACAGAAACATGATGTCCACT,-1.06
12,TTTCTTTGCTTACATGGACTTC,-1.06
